Rows were chosen to be rich in hits. Some 4.2% of all compounds tested hit in one or more screens of this group.
esBAF inh – inhibitors of esBAF chromatin remodeling in mouse ES cells | Bmi1-luciferase knock-in reporter, 24 h; 100% = twice the neutral-well signal | reporter increase, % at 12.5 µM | 2% of 350,000 active; in the data active = activation above about 40%;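 note: 0% = median of the plate's neutral control wells and 100% = double that signal; a rise in the Bmi1 reporter signal indicates esBAF inhibition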
ssDAF-12 act – activators of S. stercoralis DAF-12 nuclear receptor; HEK293 ssDAF-12/GRIP1 lit1-tk-luc reporter, luminescence; % of 3 µM dafachronic acid response; activation, % at 6.8 µM; 1% of 370,000 active;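 active = activation above the mean over all tested compounds plus 3 SD, cut at about 0.9% in these data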;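 note: 0% = DMSO-only wells and 100% = 3 µM delta7-dafachronic acid wells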
Wnt bcat act – activates Wnt/beta-catenin signaling in a reporter cell assay; activation, % at 9.35 µM; 1.2% of 300,000 active; activator, plate reader; AID 743398; in the data active = activation above about 30%, passing the limit was not always enough;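 note: 0% = neutral control wells and 100% = positive control wells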
hgDAF12 agonist – activates the H. glycines DAF-12 receptor ligand-binding domain | HEK293 GAL4-hgDAF12 UAS-luciferase reporter, agonist luminescence; normalized to butyrate control | activation, % at 6.8 µM | 1.8% of 370,000 active | AID 687014;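 active = activation above a cutoff set at the mean of all screened compounds plus 3 SD, cut at about 10% in these data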;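 note: 0% = DMSO wells and 100% = sodium butyrate wells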
DAX1 inh – blocks DAX1 repression of SF-1 activated StAR promoter; HEK293T StAR-luciferase reporter, SF-1/DAX-1 repression relief; inhibition, % at 6.8 µM; 1.1% of 370,000 active;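 active = inhibition above the mean over all tested compounds plus 3 SD, cut at about 3.6% in these data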;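 note: 0% = DAX-1 cells with DMSO and 100% = cells lacking DAX-1 with DMSO; higher inhibition means more luminescence from relief of DAX-1 repression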
hcDAF12 agonist – activators of H. contortus DAF-12 nuclear receptor; activation, % at 6.8 µM; HEK293 hcDAF-12 lit1-tk-luc reporter, luminescence; 0% DMSO, 100% Δ7-dafachronic acid; 1.4% of 370,000 active;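 active = activation above the mean of all tested compounds plus 3 SD, cut at about 5.5% in these data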;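 note: 100% = response to 3 µM Δ7-dafachronic acid high control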
* hit, by the source's call; ? = inconclusive; . = not tested or not shown.

SMILES | esBAF inh | ssDAF-12 act | Wnt bcat act | hgDAF12 agonist | DAX1 inh | hcDAF12 agonist
O=C(Nc1nc2c(s1)CCCC2)C1COc2ccccc2O1 (stereo unspecified) | -73 | 0 | 5 | 3 | 4.4* | 5
CCN1CCCC1CN(Cc1cc2cc(C)ccc2[nH]c1=O)C(=O)Nc1ccccc1OC (stereo unspecified) | -4 | -1 | . | 1 | 4.0* | 3
COc1ccc(-n2ncc3c(NCc4cccs4)ncnc32)cc1 | 107* | 0 | 27 | 10 | 2 | 4
C[C@H]1CN([C@@H](C)CO)C(=O)c2cccc(NS(=O)(=O)c3ccccc3)c2O[C@@H]1CN(C)C(=O)Nc1ccc2c(c1)OCO2 | 57* | . | . | . | . | .
N#CCC(=O)N/N=C/c1ccccc1Cl | . | -1 | -1 | 0 | -1 | -2
COc1ccc(/C=C/C(=O)c2ccc[nH]2)c(OC)c1OC | 47* | -1 | 22 | 5 | 0 | 0
O=C(Nc1ccc(-c2noc(CCc3ccccc3)n2)cc1)c1cccnc1 | 49* | -2 | . | -3 | -5 | -4
O=C(NCc1ccc(-c2nc3ccccc3s2)cc1)c1ccco1 | . | 0 | 10 | 1 | 0 | -2
COC(=O)c1sccc1-c1ccc(C(=O)Nc2cccc(Cl)c2)o1 | 51* | -1 | . | 1 | 0 | 1
COc1ccc(CNC(=O)CNC(=O)CNS(=O)(=O)c2ccc(C)c(C)c2)cc1 | 1 | 0.9* | 2 | 3 | 0 | 0
CC1(C)CC(NC(=O)C2CCC(=O)N(Cc3ccccc3F)C2)CC(C)(C)C1 (stereo unspecified) | 47* | -1 | 13 | 4 | 2 | 0
COc1ccc(-c2coc3cc(OC)cc(OC)c3c2=O)cc1 | 63* | -1 | 1 | 4 | 3 | 1
C[C@H](O)C#Cc1cnc2c(c1)C(=O)N([C@H](C)CO)C[C@H](C)[C@@H](CN(C)C(=O)Cc1ccccn1)O2 | 2 | . | . | . | . | .
CCCC(=O)Nc1cccc(NC(=O)c2ccc3c(c2)OCCO3)c1 | 43* | -2 | 7 | 0 | 0 | 0
CCOC(=O)NC(=O)CSc1nc(C)cc(C)c1C#N | -12 | -1 | 27 | 13* | 3 | 3
COc1ccccc1S(=O)(=O)N[C@H]1CC[C@H](CC(=O)NCc2cccc(F)c2)O[C@@H]1CO | 1 | . | . | . | . | .
O=C(Cc1csc(Nc2nc(=S)[nH]c3ccccc23)n1)NCc1ccccc1Cl | -3 | 1.2* | . | 7 | -1 | 5.9*
Cc1ccccc1NC(=O)Nc1ccc2c(c1)C(=O)N(C)[C@H]1CC[C@@H](CC(=O)O)O[C@@H]1CO2 | -5 | . | . | . | . | .
Cn1ccnc1C1CCCCN1Cc1nc(-c2ccc(Cl)cc2)no1 (stereo unspecified) | . | -1 | 10 | 12* | -1 | 0
O=C(Nc1ccc(O)cc1)c1ccc(NC(=O)c2cccs2)cc1 | 33 | -1 | 23 | 4 | 0 | 2
O=C(Oc1cccc2ccccc12)c1ccco1 | -6 | -1 | 11 | -2 | 0 | 6.0*
Cc1nccnc1Sc1ccccc1 | -12 | 2.0* | -2 | -2 | 0 | 1
CCOc1ccc2nc(NC(=O)/C=C/c3ccc4c(c3)OCO4)sc2c1 | . | -1 | -2 | 0 | 0 | -1
O=C(C[C@@H]1CC[C@H]2[C@@H](COC[C@H](O)CN2Cc2nccs2)O1)NCc1ccccc1F | -5 | . | . | . | . | .
CCN(CC)CC(C)(C)COC(=O)c1oc2ccccc2c1C | . | -2 | -2 | 1 | 0 | 0
SMILES | esBAF inh | ssDAF-12 act | Wnt bcat act | hgDAF12 agonist | DAX1 inh | hcDAF12 agonist
COc1ccc(NC(=S)NC(=O)c2ccc3c(c2)OCCO3)cc1 | 54* | 0 | -4 | 7 | 0 | 2
C[C@H](CO)N1C[C@H](C)[C@H](CN(C)S(=O)(=O)c2ccc(F)cc2)Oc2c(NC(=O)c3cnccn3)cccc2C1=O | 4 | . | . | . | . | .
N/C(=N\OC(=O)c1cc(Cl)ccc1Cl)c1ccncc1 | . | -1 | -4 | 4 | -1 | 1
C[C@@H]1CN([C@H](C)CO)C(=O)c2cccc(NS(=O)(=O)c3cn(C)cn3)c2O[C@H]1CN(C)C | -2 | . | . | . | . | .
O=C(Cn1cc2c(n1)CCCCC2)N1CCc2ccccc21 | 13 | 0 | 4 | 3 | 1 | 6.3*
Cc1ccnc(Nc2nc(-c3ccc(O)cc3)cs2)c1 | 50* | -1 | 17 | 8 | 1 | -1
Clc1ccc(COn2c(-c3ccccc3)nc3ccccc32)cc1 | 2 | -2 | . | 1 | 0 | -1
COc1ccc(-c2noc(C3CCCN(C(=O)Nc4ccccc4F)C3)n2)cc1 (stereo unspecified) | . | -1 | 3 | 11* | 1 | 0
CCC(c1nnc(SCc2nc3ccccc3s2)n1Cc1ccccc1)N(C)C (stereo unspecified) | 70* | 0 | . | 2 | 2 | 5.7*
CO[C@@H]1CN(C)C(=O)c2ccc(NS(=O)(=O)c3cn(C)cn3)cc2OC[C@H](C)NC[C@@H]1C | -9 | . | . | . | . | .
COc1ccc(OC)c(C(=O)COC(=O)c2c(OC)cccc2OC)c1 | -1 | -1 | . | -1 | 0 | 0
NC1=NC(=O)/C(=C\c2cccnc2)S1 | . | -1 | -2 | 12* | 0 | -1
FC(F)(F)c1ccccc1Cc1c(-c2ccccc2)nc2ccc(Cl)cn12 | 17 | 0 | 0 | 6 | 1 | 2
CN(C)c1ccc(-c2ccccc2)nn1 | 7 | 0 | 1 | 8 | 3.8* | 3
CC(C)C#Cc1cnc2c(c1)C(=O)N([C@@H](C)CO)C[C@@H](C)[C@@H](CN(C)C(=O)c1cnccn1)O2 | 0 | . | . | . | . | .
CC=Cc1ccc2n(c1=O)C[C@H]1[C@H](CO)[C@@H](C(=O)NCCC)[C@@H]2N1Cc1cccnc1 (mixture of isomers) | 4 | . | . | . | . | .
COc1ccc(C(=O)CSc2nnc3ccccn23)cc1OC | . | -1 | -1 | 3 | 0 | 0
C/C=C/c1cnc2c(c1)C(=O)N([C@H](C)CO)C[C@@H](C)[C@@H](CN(C)C(=O)Nc1ccc(F)cc1)O2 | -1 | . | . | . | . | .
CCOCc1nnc(NC(=O)c2ccc3c(c2)OCO3)s1 | 23 | 0 | 5 | 4 | 4 | 2
C[C@@H]1CN([C@@H](C)CO)C(=O)c2cc(NC(=O)Nc3ccc4c(c3)OCO4)ccc2O[C@H]1CN(C)Cc1ccc(-c2ccccc2)cc1 | 7 | . | . | . | . | .
C=CCn1cccc(C(=O)Nc2ccc(C)c(C)c2)c1=O | 49* | 1 | ? | 5 | 0 | 2
CC1CC(C)CN(CCCNC(=O)c2ccc3nc(N4CCOCC4)sc3c2)C1 (stereo unspecified) | -1 | -2 | 0 | -1 | 0 | -1
O=C(Nc1ncc(Cc2cccc(Cl)c2)s1)c1cccs1 | 47* | -1 | . | 7 | 1 | 2

High-throughput results (PubChem BioAssay)
